Measured values from ChEMBL document CHEMBL1961873, “Compounds: GSK PKIS; Assays: Nanosyn kinase panel” (2012).

These compounds were tested against T1, Ephrin type-B receptor 2 (Homo sapiens) (UniProt P29323). Conditions: at 1 µM.
T1 sequence (whole entry): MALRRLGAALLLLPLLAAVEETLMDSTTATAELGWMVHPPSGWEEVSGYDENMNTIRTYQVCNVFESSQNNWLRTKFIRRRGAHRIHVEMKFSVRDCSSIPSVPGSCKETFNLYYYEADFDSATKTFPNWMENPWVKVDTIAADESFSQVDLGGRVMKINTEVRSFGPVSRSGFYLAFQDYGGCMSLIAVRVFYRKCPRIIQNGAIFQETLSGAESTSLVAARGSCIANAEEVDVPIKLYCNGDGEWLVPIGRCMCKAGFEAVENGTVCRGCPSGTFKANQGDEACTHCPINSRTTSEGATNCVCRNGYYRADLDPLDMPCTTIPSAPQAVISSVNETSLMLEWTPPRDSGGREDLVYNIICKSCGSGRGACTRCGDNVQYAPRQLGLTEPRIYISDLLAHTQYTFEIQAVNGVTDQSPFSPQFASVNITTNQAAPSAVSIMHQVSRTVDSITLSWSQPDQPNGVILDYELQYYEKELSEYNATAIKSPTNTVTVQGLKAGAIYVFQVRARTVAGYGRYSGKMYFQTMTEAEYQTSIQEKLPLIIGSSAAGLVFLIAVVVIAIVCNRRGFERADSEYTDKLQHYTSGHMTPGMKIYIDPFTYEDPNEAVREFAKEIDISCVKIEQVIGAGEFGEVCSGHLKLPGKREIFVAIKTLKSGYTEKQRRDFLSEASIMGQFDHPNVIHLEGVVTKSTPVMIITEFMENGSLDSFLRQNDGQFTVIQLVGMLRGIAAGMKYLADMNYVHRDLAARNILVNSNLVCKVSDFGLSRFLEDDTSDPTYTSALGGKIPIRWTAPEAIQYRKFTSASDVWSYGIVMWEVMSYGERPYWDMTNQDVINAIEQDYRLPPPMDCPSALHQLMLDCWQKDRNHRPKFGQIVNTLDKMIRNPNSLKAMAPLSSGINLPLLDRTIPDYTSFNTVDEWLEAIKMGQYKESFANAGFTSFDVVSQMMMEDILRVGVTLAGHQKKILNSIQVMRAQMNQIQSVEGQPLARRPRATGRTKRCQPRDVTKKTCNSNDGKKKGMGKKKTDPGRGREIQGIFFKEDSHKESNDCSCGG
Work on Fc1ccc(-c2cc(-c3c[nH]nc3-c3ccccn3)ccn2)cc1 yielded an inhibition of 10.6%.
With Clc1ccc(-c2nn3ncccc3c2-c2ccnc(Nc3ccccc3)n2)cc1 the inhibition was 55.4%.
For CC1=C(C(=O)Nc2cc(Cl)c3[nH]ncc3c2)C(c2ccc(C(F)(F)F)cc2)CC(=O)N1 (stereo unspecified), the inhibition was 6.01%.
With CC(C)(CO)CNC(=O)c1ccc2c(c1)/C(=N/Nc1ccc(S(N)(=O)=O)cc1)C(=O)N2 the inhibition was 7.99%.
COc1cccc(-c2c[nH]c3c(N/N=C/c4ccncc4)ncnc23)c1 gave an inhibition of 25.9%.
For Cc1ccc(O)cc1Nc1ccnc2cc(-c3ccccn3)ccc12, the inhibition was 91.9%.
For Cc1cccc2c1NC(=O)/C2=N\Nc1ccc(S(N)(=O)=O)cc1, the inhibition was 5.1%.
Work on CN1CCC(n2cnc(-c3ccc(F)cc3)c2-c2ccnc(Nc3ccccc3)n2)CC1 yielded an inhibition of 44.1%.
Compound COc1ccc2[nH]c3c4[nH]c5ccc(OC)cc5c4c4c(c3c2c1)C(=O)NC4=O has an inhibition of 17.6%.
In the case of CNC(=O)c1cncc(/C=C/c2ccccc2Cl)c1, the inhibition was 8.47%.
With COC(=O)Nc1nc2ccc(Oc3ccc(NC(=O)Nc4cccc(Cl)c4)cc3)cc2[nH]1 the inhibition was 68%.
For COc1ccc(-c2cc(-c3c[nH]nc3-c3ccccn3)ccn2)cc1, the inhibition was 10.2%.
CCn1c(-c2nonc2N)nc2ccccc21 gave an inhibition of 10.1%.
With COc1ccc(CNC(=O)c2ccc(-c3cc(-c4nnc(C)o4)ccc3C)cc2)cc1 the inhibition was 10.6%.
With Fc1cccc(COc2ccc(Nc3ncnc4sc(-c5ccco5)cc34)cc2Cl)c1 the inhibition was 8.15%.
For CCn1c(-c2nonc2N)nc2c(C#CC(C)(C)O)ncc(OC3CCNCC3)c21, the inhibition was 4.11%.
In the case of CNC(=O)c1cc(-c2ccc(F)cc2)cc(-c2ccc(S(=O)(=O)N3CCCC3)cc2)c1N, the inhibition was 5.41%.
Compound COc1cc(N2CCN(C(C)C)CC2)ccc1Nc1nc(Nc2ccc(F)cc2C(N)=O)c2cc[nH]c2n1 has an inhibition of 1.15%.
Compound CCn1c(-c2nonc2N)nc2cnc(Oc3cccc(NC(=O)c4ccc(N(C)C)cc4)c3)cc21 has an inhibition of 7.72%.
With COc1ccc2c(-c3ccnc(Nc4cccc(OC(F)(F)F)c4)n3)cnn2n1 the inhibition was 14.9%.
Compound NS(=O)(=O)c1ccc(N/N=C2\C(=O)Nc3ccc4ncccc4c32)cc1 has an inhibition of 29.1%.
O=C(Nc1n[nH]c2cc(-c3ccc(F)cc3)ccc12)C1CC1 showed an inhibition of 7.07%.
Work on c1cc(-c2cnn3nc(N4CCOCC4)ccc23)nc(NC2CC2)n1 yielded an inhibition of 9.21%.
Compound CCc1nn2ncccc2c1-c1ccnc(NC2CC2)n1 has an inhibition of 5.11%.
CN1CCC(n2cnc(-c3ccc(F)cc3)c2-c2ccnc(N)n2)CC1 gave an inhibition of 11.7%.
COc1ccc(-c2cc3c(N)ncnc3o2)cc1 was tested, and the inhibition was 4.07%.
With COc1ccc(-c2oc3ncnc(N)c3c2-c2ccc(NC(=O)Nc3cc(C(F)(F)F)ccc3F)cc2)cc1 the inhibition was 89.9%.
In the case of COc1cc(Nc2nccc(Nc3ccc4c(C)n[nH]c4c3)n2)cc(OC)c1OC, the inhibition was 65.5%.
With COC(=O)c1sc(-n2cnc3cc(OC)c(OC)cc32)cc1OCc1ccccc1C(F)(F)F the inhibition was 10.3%.
In the case of N#Cc1c(NC(=O)c2ccc(F)cc2)sc2c1CCCC2, the inhibition was 5.96%.
Compound NS(=O)(=O)c1ccc(Nc2ncc(-c3ccccc3)o2)cc1 has an inhibition of 7.75%.
For CCn1cc(-c2ccnc3[nH]ccc23)c(-c2cccc(NC(=O)Nc3ccc(OCc4ccccc4)cc3)c2)n1, the inhibition was -2.78%.
Work on c1ccc(-c2nc3n(c2-c2ccc4c(c2)OCO4)CCC3)nc1 yielded an inhibition of 3.77%.

These compounds were tested against T2, Ephrin type-B receptor 3 (Homo sapiens) (UniProt P54753). Conditions: at 0.1 µM.
T2 sequence (whole entry): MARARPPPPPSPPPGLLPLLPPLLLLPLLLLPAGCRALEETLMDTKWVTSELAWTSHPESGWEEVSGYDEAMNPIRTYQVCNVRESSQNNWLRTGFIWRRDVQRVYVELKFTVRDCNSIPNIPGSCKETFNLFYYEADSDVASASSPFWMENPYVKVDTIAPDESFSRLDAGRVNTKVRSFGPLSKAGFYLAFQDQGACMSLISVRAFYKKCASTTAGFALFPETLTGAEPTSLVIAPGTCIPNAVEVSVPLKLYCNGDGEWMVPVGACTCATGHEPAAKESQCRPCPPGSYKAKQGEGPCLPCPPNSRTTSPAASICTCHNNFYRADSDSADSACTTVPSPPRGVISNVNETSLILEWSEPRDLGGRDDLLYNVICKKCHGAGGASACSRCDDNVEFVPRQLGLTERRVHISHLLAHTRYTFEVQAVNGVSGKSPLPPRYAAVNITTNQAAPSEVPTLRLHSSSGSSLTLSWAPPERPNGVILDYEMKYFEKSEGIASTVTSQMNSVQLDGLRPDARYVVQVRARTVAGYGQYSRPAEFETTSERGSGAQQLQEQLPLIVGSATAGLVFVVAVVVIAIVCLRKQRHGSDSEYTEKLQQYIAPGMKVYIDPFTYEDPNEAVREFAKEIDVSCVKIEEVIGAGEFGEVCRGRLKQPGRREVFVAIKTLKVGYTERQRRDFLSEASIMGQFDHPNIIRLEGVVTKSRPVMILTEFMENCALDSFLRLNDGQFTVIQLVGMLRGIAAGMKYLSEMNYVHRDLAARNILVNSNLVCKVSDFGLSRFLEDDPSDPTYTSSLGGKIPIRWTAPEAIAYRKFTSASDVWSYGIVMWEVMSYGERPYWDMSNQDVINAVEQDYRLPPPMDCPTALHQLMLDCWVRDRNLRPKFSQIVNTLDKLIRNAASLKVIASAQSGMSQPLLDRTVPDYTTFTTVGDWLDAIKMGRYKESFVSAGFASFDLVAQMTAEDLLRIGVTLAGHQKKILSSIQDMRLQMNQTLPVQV
Fc1ccc(-c2cc(-c3c[nH]nc3-c3ccccn3)ccn2)cc1 showed an inhibition of 7.2%.
With Clc1ccc(-c2nn3ncccc3c2-c2ccnc(Nc3ccccc3)n2)cc1 the inhibition was 4.87%.
CC1=C(C(=O)Nc2cc(Cl)c3[nH]ncc3c2)C(c2ccc(C(F)(F)F)cc2)CC(=O)N1 (stereo unspecified) gave an inhibition of 5.62%.
CC(C)(CO)CNC(=O)c1ccc2c(c1)/C(=N/Nc1ccc(S(N)(=O)=O)cc1)C(=O)N2 showed an inhibition of -0.32%.
For COc1cccc(-c2c[nH]c3c(N/N=C/c4ccncc4)ncnc23)c1, the inhibition was 3.32%.
Cc1ccc(O)cc1Nc1ccnc2cc(-c3ccccn3)ccc12 was tested, and the inhibition was 18.1%.
For Cc1cccc2c1NC(=O)/C2=N\Nc1ccc(S(N)(=O)=O)cc1, the inhibition was 5.12%.
With CN1CCC(n2cnc(-c3ccc(F)cc3)c2-c2ccnc(Nc3ccccc3)n2)CC1 the inhibition was 4.66%.
For COc1ccc2[nH]c3c4[nH]c5ccc(OC)cc5c4c4c(c3c2c1)C(=O)NC4=O, the inhibition was 0.84%.
With CNC(=O)c1cncc(/C=C/c2ccccc2Cl)c1 the inhibition was -1.27%.
Work on COC(=O)Nc1nc2ccc(Oc3ccc(NC(=O)Nc4cccc(Cl)c4)cc3)cc2[nH]1 yielded an inhibition of 4.58%.
COc1ccc(-c2cc(-c3c[nH]nc3-c3ccccn3)ccn2)cc1 was tested, and the inhibition was 4.76%.
Compound CCn1c(-c2nonc2N)nc2ccccc21 has an inhibition of 5.49%.
In the case of COc1ccc(CNC(=O)c2ccc(-c3cc(-c4nnc(C)o4)ccc3C)cc2)cc1, the inhibition was -0.7%.
Compound Fc1cccc(COc2ccc(Nc3ncnc4sc(-c5ccco5)cc34)cc2Cl)c1 has an inhibition of 5.55%.
For CCn1c(-c2nonc2N)nc2c(C#CC(C)(C)O)ncc(OC3CCNCC3)c21, the inhibition was 3.01%.
For CNC(=O)c1cc(-c2ccc(F)cc2)cc(-c2ccc(S(=O)(=O)N3CCCC3)cc2)c1N, the inhibition was 0.26%.
With COc1cc(N2CCN(C(C)C)CC2)ccc1Nc1nc(Nc2ccc(F)cc2C(N)=O)c2cc[nH]c2n1 the inhibition was 2.78%.
CCn1c(-c2nonc2N)nc2cnc(Oc3cccc(NC(=O)c4ccc(N(C)C)cc4)c3)cc21 gave an inhibition of 4.18%.
For COc1ccc2c(-c3ccnc(Nc4cccc(OC(F)(F)F)c4)n3)cnn2n1, the inhibition was 3.51%.
Compound NS(=O)(=O)c1ccc(N/N=C2\C(=O)Nc3ccc4ncccc4c32)cc1 has an inhibition of 2.75%.
Compound O=C(Nc1n[nH]c2cc(-c3ccc(F)cc3)ccc12)C1CC1 has an inhibition of 5.69%.
Work on c1cc(-c2cnn3nc(N4CCOCC4)ccc23)nc(NC2CC2)n1 yielded an inhibition of 2.88%.
Work on CCc1nn2ncccc2c1-c1ccnc(NC2CC2)n1 yielded an inhibition of 2.18%.
For CN1CCC(n2cnc(-c3ccc(F)cc3)c2-c2ccnc(N)n2)CC1, the inhibition was 4.01%.
With COc1ccc(-c2cc3c(N)ncnc3o2)cc1 the inhibition was -1.39%.
With COc1ccc(-c2oc3ncnc(N)c3c2-c2ccc(NC(=O)Nc3cc(C(F)(F)F)ccc3F)cc2)cc1 the inhibition was 92.7%.
COc1cc(Nc2nccc(Nc3ccc4c(C)n[nH]c4c3)n2)cc(OC)c1OC gave an inhibition of 2.52%.
In the case of COC(=O)c1sc(-n2cnc3cc(OC)c(OC)cc32)cc1OCc1ccccc1C(F)(F)F, the inhibition was 7.34%.
In the case of N#Cc1c(NC(=O)c2ccc(F)cc2)sc2c1CCCC2, the inhibition was 2.46%.
For NS(=O)(=O)c1ccc(Nc2ncc(-c3ccccc3)o2)cc1, the inhibition was 4.17%.
CCn1cc(-c2ccnc3[nH]ccc23)c(-c2cccc(NC(=O)Nc3ccc(OCc4ccccc4)cc3)c2)n1 showed an inhibition of 0.02%.
For c1ccc(-c2nc3n(c2-c2ccc4c(c2)OCO4)CCC3)nc1, the inhibition was 4.03%.
